High-throughput results deposited in PubChem by National Center for Advancing Translational Sciences (NCATS).
IDH1 R132H inh = inhibitors of human mutant IDH1 R132H | IDH1-R132H enzyme, NADPH consumption, diaphorase/resazurin fluorescence | Potency, µM (titrated, usually from 76.6 µM), without a hit: at the highest dose activity change, negative = inhibition, hits mostly inhibitors | O75874 | AID 602179 | hit rate 0.093% among 390,000; further: potency means the concentration at half of the fitted maximal effect; on the % scale 0 is the no-effect control and ±100 the full control effect; nearly all actives have a fitted effect of over 65% in size
Target sequence (O75874 whole entry R132H, stated change not applied): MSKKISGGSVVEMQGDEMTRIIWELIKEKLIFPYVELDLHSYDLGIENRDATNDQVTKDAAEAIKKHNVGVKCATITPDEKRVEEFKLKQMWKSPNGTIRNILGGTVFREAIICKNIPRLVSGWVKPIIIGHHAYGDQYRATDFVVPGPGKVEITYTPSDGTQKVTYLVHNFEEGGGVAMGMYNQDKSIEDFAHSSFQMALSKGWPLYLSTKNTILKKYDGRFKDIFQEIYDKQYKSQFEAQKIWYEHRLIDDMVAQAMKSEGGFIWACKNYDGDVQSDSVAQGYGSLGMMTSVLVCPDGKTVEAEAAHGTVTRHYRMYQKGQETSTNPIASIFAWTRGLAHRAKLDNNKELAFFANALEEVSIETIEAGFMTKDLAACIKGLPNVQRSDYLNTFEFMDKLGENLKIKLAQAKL
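IDH1-R132H (0.5 ug/mL dispensed) in pH 7.5 Tris buffer was preincubated 30 min with compound, then given a substrate mix of 0.016 mM NADPH and 2 mM alpha-KG for 80 min at room temperature; remaining NADPH was read by diaphorase/resazurin fluorescence.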
ATXN viability = reduces viability in counter-screen for ATXN expression inhibitors; Potency, µM (top dose mostly 56.7 µM), actives largely listed as cytotoxic; hit rate 0.49% among 400,000; S2 cells (HEK-293 line with an ATXN2-luciferase reporter) viability, CellTiter-Fluor protease fluorescence, 24 h; further: potency means the concentration at half of the fitted maximal effect; nearly all actives have a fitted effect of over 40% in size
HepG2 tox-1 = HepG2 cytotoxicity, counter-screen for TGF-b inhibitors | HepG2 CAGA-GFP viability, ATP luminescence, 18 h | hit rate 0.76% among 410,000 | Potency, µM (series often up to 46.1 µM), without a hit: top-dose activity change, negative = cytotoxicity, most hits filed as cytotoxic | AID 588856; further: potency means the concentration at half of the fitted maximal effect
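HepG2 CAGA-GFP cells (1000/well, DMEM with 1% FBS) received compound, then TGF-beta at 500 pg/mL final, and were incubated 18 hours at 37 degrees C. Viability was read by CellTiter-Glo luminescence. Media-only wells were set as complete cell-killing and DMSO as no toxicity.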
LDHA block = LDHA (human) enzyme inhibition | hit rate 0.15% among 480,000 | purified LDHA, NADH/diaphorase-resazurin fluorescence; hits give low values | activity change, % (values are at about 110 or 230 µM); in the data active means activity change below about -30%; inconclusive means mostly about -25% to -30%;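 further: plate controls were DMSO wells for no effect and wells without enzyme for full effect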
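Resorufin fluorescence (ex540/em590), read at 0 and 20 min after diaphorase/resazurin addition, reports the NADH left after a 5 min room-temperature reaction of 2 nM human LDH5 with 0.06 mM NADH and 0.2 mM pyruvate.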
TGFb SMAD3 inh = blocks TGF-b signaling; Potency, µM (series often up to 46.1 µM), without a hit: at the highest dose activity, negative = inhibition, actives largely listed as inhibitors; hit rate 1.2% among 410,000; HepG2 CAGA-GFP TGF-b/SMAD3 reporter, GFP fluorescence, 18 h; TGF-beta stimulated, 500 pg/mL final; further: potency means the concentration at half of the fitted maximal effect; on the % scale 0 is the no-effect control and ±100 the full control effect; nearly all actives have a fitted effect of over 65% in size
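First, reporter cells (HEPG2 CAGA-GFP) rested 2 h at 37 degrees C. Next, compounds were pinned in and TGF-beta added to 500 pg/mL final. After 18 h, GFP was imaged per cell and summed per well.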
ATXN2 expr inh = inhibitors of ATXN2 expression; HEK-293 ATXN2-luciferase reporter, luminescence, 24 h; hit rate 0.72% among 360,000; Potency, µM (highest dose often 57 µM), inactives show top-dose activity change, negative = inhibition, usual class: inhibitors; further: potency means the concentration at half of the fitted maximal effect; on the % scale 0 is the no-effect control and ±100 the full control effect; nearly all actives have a fitted effect of over 55% in size
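qHTS (up to 57 uM final) was run with 24 h compound exposure of reporter cells at 37 °C. Each well was multiplexed: SteadyGlo luminescence measured ATXN2-luciferase expression after a fluorogenic Gly-Phe-AFC viability readout (25 uM final).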
TGFb confirm = confirmation of TGF-b signaling inhibitors in HepG2 reporter cells; hit rate 63% among 1,600; Potency, µM (highest dose often 46.1 µM), inactives show at the highest dose activity, negative = inhibition, hits mostly inhibitors; HepG2 CAGA-GFP TGF-b reporter, GFP fluorescence, 18 h; cells stimulated with TGF-beta, 500 pg/mL; AID 720534; shares compounds with TGFb SMAD3 inh; further: potency means the concentration at half of the fitted maximal effect; on the % scale 0 is the no-effect control and ±100 the full control effect; nearly all actives have a fitted effect of over 65% in size
HepG2 tox-2 = counter-screen for TGF-b inhibitors: cytotoxicity in HepG2 cells; shares compounds with TGFb SMAD3 inh; HepG2 CAGA-GFP viability, ATP luminescence, 18 h; cells stimulated with TGF-beta, 500 pg/mL; Potency, µM (doses to about 46.1 µM), for inactives: at the highest dose activity, negative = cytotoxicity, usual class: inhibitors; hit rate 27% among 1,600; AID 720535; further: potency means the concentration at half of the fitted maximal effect; on the % scale 0 is the no-effect control and ±100 the full control effect; nearly all actives have a fitted effect of over 70% in size
CCL64 TGFb inh = orthogonal confirmation of TGF-b inhibitors in CCL64 cells; CCL64 CAGA-GFP reporter, TGF-b stimulated, GFP fluorescence, 18 h; hit rate 41% among 1,600; Potency, µM (doses to about 46.1 µM), inactives show at the top dose activity, negative = inhibition, usual class: inhibitors; shares compounds with TGFb SMAD3 inh; further: potency means the concentration at half of the fitted maximal effect; nearly all actives have a fitted effect of over 65% in size
TGFb COP inh = TGF-b inhibition validated with COP promoter; Potency, µM (top dose mostly 46.1 µM), inactives show at the top dose activity, negative = inhibition, usual class: inhibitors; shares compounds with TGFb SMAD3 inh; AID 720537; hit rate 3% among 1,600; HepG2 COP-GFP TGF-b reporter, GFP fluorescence, 18 h; cells stimulated by added recombinant TGF-beta; further: potency means the concentration at half of the fitted maximal effect; nearly all actives have a fitted effect of over 70% in size
* marks the source's active call; other numbers are inactive results; i = inactive; ? = inconclusive; · = no result shown; [ ] = remark or other dose. Rows were chosen to be rich in hits. Some 2.2% of all compounds tested hit in one or more screens of this group. Unless noted, the call rests on the fitted dose curve; in most records, active means well fitted curve in the direction sought with a large enough effect; inconclusive means small, poorly fitted or top-dose-only effect, or another doubt; inactive means no such curve, though single readings can be large; an effect the other way counts as inactive or inconclusive.

SMILES	IDH1 R132H inh	ATXN viability	HepG2 tox-1	LDHA block	TGFb SMAD3 inh	ATXN2 expr inh	TGFb confirm	HepG2 tox-2	CCL64 TGFb inh	TGFb COP inh
COc1cc(/C=C2/C(C)=C(C#N)c3nc(N)c(C#N)c(C)c32)ccc1OCC(=O)O	-21%	i	4%	12	1%	10%	·	·	·	·
CC(=O)Nc1ccc(S(=O)(=O)c2ccnc3cc(Cl)ccc23)cc1	-6%	i	-75%	-16	10µM*	·	23µM*	?	21µM*	15%
CCn1c(/C=C/c2cc(Br)ccc2O)nc2ccccc2c1=O	-11%	i	-43%	-8	10µM*	?	?	?	-3%	24%
Cc1ccc(OCCCC(=O)Nc2ccc(Cl)c(S(=O)(=O)N3CCOCC3)c2)cc1	-5%	i	-27%	2	8.9µM*	-35%	?	?	3%	1%
CCS(=O)(=O)N1CCC(C(=O)NCc2ccccc2OC)CC1	-1%	i	13%	2	-2%	-2%	·	·	·	·
CCC1=Nc2cc(C(=O)NCC3CCCO3)ccc2Sc2ccc(Cl)cc21 (configuration not stated)	9%	?	-19%	-1	?	-30%	·	·	·	·
CCOc1ccc(-c2cc3nc(C4CCN(C(=O)OC(C)(C)C)CC4)c(C(=O)Nc4c(C)cccc4C)cn3n2)cc1	-7%	i	-21%	-8	-12%	15%	·	·	·	·
CCOC(=O)c1c(NC(=O)CCS(=O)(=O)c2ccccc2)sc2c1CCN(C)C2	-9%	i	-45%	-2	?	5%	·	·	·	·
CCCOc1ccc(-c2nnc(-c3ccncc3)o2)cc1	5%	i	-9%	5	-5%	35%	·	·	·	·
O=C(CCCOc1ccc(Cl)cc1Cl)N/N=C/c1ccccc1	32%	i	-58%	-1	?	8%	·	·	·	·
Cc1ccc(COc2ccccc2-c2cc(C(=O)N/N=C/c3cccnc3)[nH]n2)cc1	-9%	?	-21%	-4	11µM*	?	?	?	23µM*	19%
COc1ccc(Cn2c(C3CCCCC3)nc3c(c(=O)c4ccccc4n3C)c2=O)cc1	?	i	-17%	-8	12%	·	·	·	·	·
Cc1ccc(CC(=O)Nc2cc(C)ccn2)cc1	8%	i	-5%	-6	-11%	8%	·	·	·	·
CC(C)(C)C(=O)NCCCc1nc2ccccc2n1CCCOc1ccc(Cl)cc1	10%	i	-17%	0	13µM*	-31%	12µM*	-14%	?	11%
COc1ccccc1CN1CCN(Cc2ccc3ccccc3c2)CC1	8%	?	-34%	-19	-14%	·	·	·	·	·
Cc1cccc(NS(=O)(=O)c2ccc(C)c(C(=O)NC3CCN(Cc4ccccc4)CC3)c2)c1	4%	·	-16%	2	10µM*	·	?	-28%	?	5%
O=C1c2[nH]nc(-c3ccccc3O)c2C(c2ccccc2)N1Cc1ccco1 (configuration not stated)	0%	?	-65%	-1	?	-1%	·	·	·	·
CC(C)c1ccc(/C=C2\C(=O)N(CCN3CCOCC3)C(=S)N2C)cc1	-3%	i	-12%	-5	-2%	-6%	·	·	·	·
O=C(c1ccoc1)N1CCC2(CC1)Oc1ccc(F)cc1C(=O)C21CC(c2ccc(Cl)cc2)=NO1 (configuration not stated)	8%	i	5%	0	14%	-17%	·	·	·	·
COc1cccc(N2CCN(c3nc(C)c(C)c(=O)[nH]3)CC2)c1	20%	i	9%	7	8%	-10%	·	·	·	·
O=[N+]([O-])c1ccc(S(=O)(=O)c2cccc(C(F)(F)F)c2)nc1	16%	16µM*	13µM*	1	6.3µM*	?	3.7µM*	7.3µM*	2.6µM*	16µM*
CC(=O)OC1CCC2(C)C(CCC3C4CC=C(C(C)=O)C4(C)OC(=O)CC32)C1 (configuration not stated)	19%	2.5µM*	13µM*	-1	4µM*	·	18µM*	12µM*	2.9µM*	?
Nc1ccc(C(=O)N/N=C/c2cn(Cc3ccc(F)cc3)c3ccccc23)cc1	0%	i	-13%	-6	7.9µM*	-8%	5.8µM*	2.1µM*	-1%	20%
Cc1cccc(N2CCN(CC(=O)NCC3CCCCC3)CC2)c1C	1%	i	-38%	-13	10µM*	-20%	-24%	-6%	?	12%
Fc1ccc(F)c(CNCc2cccnc2-n2cccn2)c1	·	·	·	0	·	·	·	·	·	·
CCC1=Nc2cc(C(=O)NCC3CCCO3)ccc2Sc2ccc(Br)cc21 (configuration not stated)	-2%	?	-16%	-5	11µM*	·	18µM*	-1%	?	4%
